This is an account of results in PubChem BioAssay.

A short description of assay [1]: compounds binding Alexa647 anti-His antibody – biochemical, small-molecule microarray, 635 nm fluorescence, artefact control for SMM control protein annotation, primary screen (AID 1128).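 Note: score merges feature fluorescence with signal-to-noise for each printed compound spot.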 To be noted: higher = more signal.
For assay [2], the system named is Human papillomavirus type 1a E7 protein (residues 1-88). Kind of assay: HPV1a E7 small-molecule binders, primary screen, biochemical, small-molecule microarray, residues 1-88, 635 nm (AID 1129). To be noted: small-molecule microarray binding, fluorescence 635 nm; higher = more signal.
The target in assay [3] is Focal adhesion kinase 1 (Homo sapiens) (UniProt Q05397). Kind of assay: PTK2 protein binding on printed compound slides – biochemical, small-molecule microarray, 635/667 nm fluorescence, BSA, DTT, primary screen (AID 1130).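 Note: composite of spot emission at 667 nm and signal to noise over triplicate slides.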 Particulars: 635 nm fluorescence, higher = more signal.
Assay [4] relates to Fibrinogen (Alexa647-labelled). Description: Alexa647-fibrinogen binding to printed small molecules – biochemical, small-molecule microarray, 635/667 nm fluorescence, artefact control for SMM control-protein annotation, profiling panel (AID 1131).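 Note: z-score merges 667 nm fluorescence with per-spot signal-to-noise over triplicate slides.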 To be noted: fibrinogen-A647 binding fluorescence, higher = more signal.
In assay [5] the target is Follistatin (Homo sapiens) (UniProt P19883). Description: FST protein binding to printed compounds – biochemical, small-molecule microarray, 635/667 nm fluorescence, primary screen (AID 1132). To be noted: 635 nm fluorescence, higher = more signal.
For assay [6], the target named is Fibroblast growth factor 2 (Homo sapiens) (UniProt P09038). Kind of assay: basic fibroblast growth factor binding to printed compounds – biochemical, small-molecule microarray, 635/667 nm fluorescence, primary screen (AID 1133). To be noted: FGF2, fluorescence 635/667, higher = more signal.
Assay [7] is described as follows: JC-1 mitochondrial potential readout, lung cancer cells – cell-based, A549, JC-1 fluorescence, basal, 24 h, 100 nL, profiling panel (AID 1138).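 Note: A549 lung adenocarcinoma cells under basal conditions with no added stimulus; test concentration not given here.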 To be noted: higher = more signal.
Another assay relates to Lefty1. Description: Lefty1 protein binding to printed compounds – biochemical, small-molecule microarray, 635/667 nm fluorescence, primary screen (AID 1139). To be noted: fluorescence 635/667, higher = more signal.
Assay [8] concerns wheat germ agglutinin (Triticum aestivum), Alexa647-labelled. Kind of assay: Alexa647-WGA lectin binding to printed small molecules – biochemical, small-molecule microarray, 635/667 nm fluorescence, artefact control for SMM control-protein annotation, profiling panel (AID 1140).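 Note: score merges 667 nm feature emission with signal to noise over triplicate slides.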 To be noted: WGA-A647 binding, 635 nm fluorescence, higher = more signal.
Assay [9] concerns the target Luciferin 4-monooxygenase (Photinus pyralis) (UniProt P08659). Description: inhibition of purified Photinus pyralis luciferase – biochemical, luminescence, purified enzyme, 2006 set, primary screen (AID 1141).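 Note: cell-free assay with purified firefly luciferase at 100 ng per well in PBS; test concentration not given here.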 Particulars: purified firefly luciferase, SteadyGlo luminescence, 30 min; higher = more signal, called active from +8 up or from −8 down.

Each structure is given as a SMILES string. The source made the active and inactive calls.

Sequence of Follistatin (Homo sapiens) (P19883 whole entry, looked up): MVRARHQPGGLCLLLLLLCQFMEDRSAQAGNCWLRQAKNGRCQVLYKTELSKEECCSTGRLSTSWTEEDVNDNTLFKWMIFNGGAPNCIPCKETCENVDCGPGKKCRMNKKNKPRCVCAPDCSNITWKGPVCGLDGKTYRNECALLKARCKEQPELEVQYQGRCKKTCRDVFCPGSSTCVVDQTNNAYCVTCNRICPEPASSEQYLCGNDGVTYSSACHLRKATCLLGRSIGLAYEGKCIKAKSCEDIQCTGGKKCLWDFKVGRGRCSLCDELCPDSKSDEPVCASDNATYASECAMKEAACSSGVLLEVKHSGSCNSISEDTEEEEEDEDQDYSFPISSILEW
Sequence of Focal adhesion kinase 1 (Homo sapiens) (Q05397 whole entry, looked up): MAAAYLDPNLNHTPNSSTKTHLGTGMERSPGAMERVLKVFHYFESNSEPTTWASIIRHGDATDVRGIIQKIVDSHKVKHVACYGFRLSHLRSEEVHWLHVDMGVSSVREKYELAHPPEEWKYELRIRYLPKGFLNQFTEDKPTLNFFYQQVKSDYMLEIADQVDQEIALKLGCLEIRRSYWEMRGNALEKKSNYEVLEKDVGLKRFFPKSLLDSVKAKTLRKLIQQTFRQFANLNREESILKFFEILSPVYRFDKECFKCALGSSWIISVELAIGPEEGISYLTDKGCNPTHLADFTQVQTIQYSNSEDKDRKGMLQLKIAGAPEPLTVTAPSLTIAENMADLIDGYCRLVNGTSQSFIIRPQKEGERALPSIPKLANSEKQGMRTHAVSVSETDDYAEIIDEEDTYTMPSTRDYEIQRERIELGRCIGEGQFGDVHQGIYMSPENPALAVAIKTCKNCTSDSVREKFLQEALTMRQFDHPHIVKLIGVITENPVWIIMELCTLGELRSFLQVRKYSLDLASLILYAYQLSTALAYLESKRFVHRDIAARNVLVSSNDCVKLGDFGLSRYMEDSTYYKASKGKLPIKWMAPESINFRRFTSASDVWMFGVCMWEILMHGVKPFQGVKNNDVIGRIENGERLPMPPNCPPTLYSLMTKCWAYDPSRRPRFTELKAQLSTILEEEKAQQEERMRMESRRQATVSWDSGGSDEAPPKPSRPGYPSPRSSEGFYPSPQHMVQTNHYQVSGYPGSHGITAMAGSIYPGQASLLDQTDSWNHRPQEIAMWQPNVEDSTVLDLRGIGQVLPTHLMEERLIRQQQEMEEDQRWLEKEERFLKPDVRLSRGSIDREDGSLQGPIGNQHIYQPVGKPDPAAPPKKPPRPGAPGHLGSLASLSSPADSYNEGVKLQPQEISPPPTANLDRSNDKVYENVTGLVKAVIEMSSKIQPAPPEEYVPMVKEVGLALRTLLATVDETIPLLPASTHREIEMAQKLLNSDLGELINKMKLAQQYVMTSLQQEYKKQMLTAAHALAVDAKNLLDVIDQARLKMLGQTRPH
Sequence of Luciferin 4-monooxygenase (Photinus pyralis) (P08659 whole entry, looked up): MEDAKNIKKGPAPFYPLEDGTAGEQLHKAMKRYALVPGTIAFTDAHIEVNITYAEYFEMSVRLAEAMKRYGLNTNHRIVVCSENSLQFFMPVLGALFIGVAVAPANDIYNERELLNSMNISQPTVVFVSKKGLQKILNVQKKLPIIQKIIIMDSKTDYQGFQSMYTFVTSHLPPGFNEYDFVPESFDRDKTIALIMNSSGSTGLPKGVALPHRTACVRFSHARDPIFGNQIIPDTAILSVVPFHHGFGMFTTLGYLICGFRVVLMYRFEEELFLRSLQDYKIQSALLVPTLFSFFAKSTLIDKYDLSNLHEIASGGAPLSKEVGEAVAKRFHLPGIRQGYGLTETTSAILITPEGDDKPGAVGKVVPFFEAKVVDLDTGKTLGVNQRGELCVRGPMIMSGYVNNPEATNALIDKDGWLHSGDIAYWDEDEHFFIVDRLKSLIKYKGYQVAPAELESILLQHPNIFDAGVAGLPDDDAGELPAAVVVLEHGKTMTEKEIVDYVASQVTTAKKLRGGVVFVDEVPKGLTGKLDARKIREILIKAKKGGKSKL
Sequence of Fibroblast growth factor 2 (Homo sapiens) (P09038 whole entry, looked up): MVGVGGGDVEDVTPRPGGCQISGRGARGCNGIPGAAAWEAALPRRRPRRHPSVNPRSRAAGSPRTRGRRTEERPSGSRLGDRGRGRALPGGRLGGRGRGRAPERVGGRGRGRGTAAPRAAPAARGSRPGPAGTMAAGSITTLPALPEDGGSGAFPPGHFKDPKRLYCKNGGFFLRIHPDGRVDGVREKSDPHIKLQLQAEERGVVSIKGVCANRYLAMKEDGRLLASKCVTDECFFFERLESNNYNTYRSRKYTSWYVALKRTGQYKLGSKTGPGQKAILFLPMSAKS

As for `COC(=O)[C@@]1(Cc2ccc(OC)cc2)[C@H]2c3cc(C(=O)N4CCCC4)n(Cc4ccsc4Br)c3C[C@H]2CN1C(=O)c1ccccc1`, the composite z-score was 0.198 in [1]; 1.12 in [2]; 0.565 in assay [3]; -0.152 in assay [4]; 0.073 in assay [5]; -0.88 in assay [6]. Moreover, the values for the composite z-score (with Lefty1; in assay [8]) were -0.402 and 0.604, respectively. Further, the z-score is -0.404 in assay [7] and -0.777 (inactive) in [9].

Consider `O=C1C2C=CC(C(O)c3ccc(F)cc3)N(Nc3ccccc3F)C2C(=O)N1c1ccccc1` (stereo not given), for which the composite z-score in [1] is 1.55; in assay [2], 1.13; in assay [3], 0.198; in assay [4], 0.958; in assay [5] it was 1; in assay [6], -0.514. Also, the composite z-score in the assay with Lefty1 is -0.497; in assay [8] it was 1.17. The figures for the z-score in assay [7] and in assay [9] were -0.227 and 1.28 (inactive), respectively.

On to `CCc1oc(CC[C@@H](CO)NC(=O)NCCn2cc(C3(O)CCCCC3)nn2)c(C(=O)OC)c1C(=O)OC`, for which the composite z-score in assay [1] was 2.48; in assay [2] it was 0.687; in assay [3], -0.353; in assay [4], 0.685; in assay [5] it was 1.28; in assay [6], 1.13. Moreover, the composite z-score in the assay on Lefty1 was found to be 1.63; in assay [8], 0.074. In addition, the z-score in assay [7] is -0.0225; in [9] it was 0.654 (inactive).

Turning to `COCCOC(=O)N1C(=O)[C@@]2(c3cc(C#CCCO)ccc31)[C@H](C(=O)N1CCc3cc(OC)c(OC)cc3C1)[C@H]1C(=O)O[C@H](c3ccccc3)[C@H](c3ccccc3)N1[C@@H]2c1ccc(O)cc1`, the composite z-score amounted to 1.89 in assay [1]; 1.22 in assay [2]; 0.831 in [3]; 0.904 in assay [4]; 0.949 in assay [5]; 0.622 in [6]. Also, the composite z-score in the assay on Lefty1 is 0.791; in assay [8] it was 0.393. Besides, the z-score was 0.188 in assay [7] and -0.407 (inactive) in assay [9].

Take `CCN(CC)c1ccc(N2CC=CC34O[C@@H]5/C=C\CCC(C)OC(=O)C5[C@H]3C(=O)N(C(CO)C(C)C)[C@@H]4C2=O)cc1` (stereo not given in full): the composite z-score in assay [1] is -0.264; in assay [2], -0.651; in [3] it was 0.174; in assay [4], -0.4; in [5] it was -0.452; in assay [6], 0.0509. For the same compound, the composite z-score is -0.674 with Lefty1 and -0.558 in [8]. Further, the values for the z-score in assay [7] and in assay [9] were 0.93 and -1.09 (inactive), respectively.

For the compound `COC(=O)[C@@]1(Cc2ccc(F)cc2)[C@H]2c3cc(C(=O)N4CCCC4)n(Cc4ccc(C)o4)c3C[C@H]2CN1C(=O)c1ccccc1`, the composite z-score in assay [1] was 1.69; in assay [2], 1.07; in [3] it was 1.05; in assay [4], 0.952; in assay [5] it was 0.4; in assay [6], -0.708. Besides, the composite z-score with Lefty1 is 0.181; in assay [8], 0.794. Moreover, the z-score in assay [7] was 0.821; in assay [9] it was -13.4 (active).

As for `CN1C(=O)[C@]2(Cc3ccccc3)N=C(c3ccc(OCCCO)cc3)O[C@@H]2c2ccccc21`, the composite z-score is 0.0581 in assay [1]; 1.2 in assay [2]; 1.07 in assay [3]; 0.775 in [4]; 1.3 in [5]; 1.8 in assay [6]. In addition, the composite z-score in the assay with Lefty1 was found to be 0.201; in assay [8] it was 0.831. The z-score was -0.00476 in assay [7] and -4.06 (inactive) in assay [9].

`COc1ccc(C(=O)Nc2cccc(CN3C(=O)[C@]4(O[C@H](CCO)[C@@H]([Si](C)(C)c5ccc(OC)cc5)[C@@H]4C)c4ccccc43)c2)cc1`: the composite z-score in assay [1] amounted to 0.869; in assay [2], 1.17; in [3], 0.354; in assay [4], 0.579; in assay [5], 1.24; in assay [6] it was 0.699. For the same compound, the values for the composite z-score (in the assay on Lefty1; in [8]) were 1.35 and 0.32, respectively. In addition, the z-score was -1.52 in [7] and 0.681 (inactive) in assay [9].

For `CCCCN1CC=CC23O[C@@H]4C=CCOC(=O)[C@@H]4[C@H]2C(=O)N(CCCCCO)[C@@H]3C1=O` (stereo not given in full), the composite z-score was 0.0981 in assay [1]; -0.444 in assay [2]; -0.204 in assay [3]; -0.921 in assay [4]; -0.712 in [5]; -0.342 in [6]. The composite z-score in the assay with Lefty1 is -0.393; in assay [8], -0.651. For the same compound, the values for the z-score in assay [7] and in assay [9] were -0.478 and 0.01 (inactive), respectively.

As to `CC(C)(C)OC(=O)CC[C@@]12N=C(c3ccc(OCCCO)cc3)O[C@@H]1c1ccccc1N(CCS(=O)(=O)c1ccccc1)C2=O`, the composite z-score in assay [1] was found to be 2.03; in [2], 1.19; in [3], 0.412; in [4], 0.129; in [5], 1.3; in assay [6], 0.109. The composite z-score in the assay on Lefty1 was 0.644; in assay [8], 0.653. The figures for the z-score in assay [7] and in assay [9] were 0.84 and -7.46 (inactive), respectively.

Turning to `CC1(C)[C@@H]2CC(C(O)C3C=CC4C(=O)N(c5ccccc5)C(=O)C4N3Nc3ccccc3)=C[C@H]1C2` (stereo not given in full), the composite z-score is -0.21 in assay [1]; 0.598 in assay [2]; 1.13 in [3]; 0.153 in assay [4]; 0.955 in assay [5]; 0.329 in [6]. Also, the composite z-score is -0.409 with Lefty1 and 0.241 in [8]. Further, the z-score in assay [7] is 1.01; in assay [9] it was 0.486 (inactive).

For `CCOC1=C2C(CN(S(=O)(=O)c3ccc(C)cc3)C2c2ccc(C)cc2)C2C(=O)N(c3ccccc3)C(=O)C2C1` (stereo not given), the composite z-score is 0.727 in [1]; 1.15 in [2]; 0.553 in [3]; 0.783 in [4]; 0.475 in [5]; 0.301 in [6]. Also, the values for the composite z-score (with Lefty1; in [8]) were 0.535 and 0.4, respectively. Further, the results for the z-score in [7] and in [9] were -0.368 and 1.09 (inactive), respectively.

As for `COC(=O)[C@@]1(Cc2ccccc2)[C@H]2c3cc(C(=O)N4CCCC4)n(CC4CC4)c3C[C@H]2CN1C(=O)c1ccccc1`, the composite z-score in [1] is 1.13; in assay [2], 1.2; in [3], 0.885; in assay [4], 0.643; in [5], 0.76; in assay [6], -0.031. Besides, the composite z-score was determined as 0.206 with Lefty1 and 0.847 in assay [8]. Further, the values for the z-score in assay [7] and in assay [9] were -0.641 and 1.42 (inactive), respectively.

Regarding `CS(=O)(=O)CCOC(=O)C1=CC(CCCO)=CC(c2ccc(CN3CCCC3)cc2)N(Cc2cc3c(cc2Br)OCO3)C=C1C(=O)OCCS(C)(=O)=O` (stereo not given), the composite z-score came out at 2.28 in assay [1]; 0.712 in [2]; 0.0113 in assay [3]; 0.971 in [4]; 0.694 in assay [5]; 0.382 in assay [6]. Besides, the values for the composite z-score (in the assay on Lefty1; in assay [8]) were 0.666 and 0.914, respectively. Moreover, the z-score is 3.39 in assay [7] and -1.78 (inactive) in assay [9].

For the compound `O=C1O[C@@H](c2ccccc2)[C@@H](c2ccccc2)N2[C@@H](c3ccccc3OCCO)[C@]3(C(=O)Nc4ccc(C#CC5=CCCCC5)cc43)[C@@H](C(=O)Nc3nc4ccccc4s3)[C@H]12`, the composite z-score was 0.353 in assay [1]; 1.17 in assay [2]; 0.0358 in assay [3]; 0.843 in assay [4]; 1.12 in [5]; 0.885 in [6]. Moreover, the composite z-score turned out to be 0.781 in the assay with Lefty1 and 0.622 in assay [8]. The figures for the z-score in assay [7] and in assay [9] were -2.22 and -0.959 (inactive), respectively.

With `COc1ccc([Si](C)(C)[C@@H]2[C@@H](CCO)O[C@]3(C(=O)N(Cc4ccc(N5C(=O)COc6ccccc65)cc4)c4ccccc43)[C@H]2C)cc1`, the composite z-score was determined as 1.58 in assay [1]; 1.18 in assay [2]; 0.571 in [3]; 0.814 in [4]; 0.59 in [5]; 0.621 in [6]. Further, the composite z-score came to 0.955 in the assay on Lefty1 and 0.978 in assay [8]. Also, the z-score was -0.342 in assay [7] and 0.686 (inactive) in [9].

On to `C#CCN(CC=C(C)C)[C@H](CO)c1ccccc1`, for which the composite z-score was -0.237 in [1]; 0.729 in [2]; -0.122 in assay [3]; -0.0376 in assay [4]; 0.391 in assay [5]; 0.295 in [6]. The results for the composite z-score (with Lefty1; in assay [8]) were -0.0431 and -0.196, respectively. In addition, the z-score in assay [7] was -1.47; in assay [9] it was 0.648 (inactive).
